Laboratory results as given in PMC8384837, “Expanding the binding specificity for RNA recognition by a PUF domain”.
Substitutions are numbered along the chain they refer to.

What was measured:
Test in all cases: yeast three-hybrid, YBZ-1, SC-Leu-His + 0.5 mM 3-AT, 4 days
Details in all cases: tags: N-Gal4 AD-HA kept; label: inside an RPR1-promoter hybrid RNA with tandem MS2 sites; ssRNA
PUM1 PUF domain R4-EHG = PUM1 PUF domain R4-EHG (Homo sapiens, UniProt Q14671 828-1176, N971E;Q975G)
Method in brief: (§1)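 Pumilio-1 PUF domain libraries, randomized (NNK) at the three base-contacting residues of each repeat, were co-expressed with matching RNA elements from a centromeric plasmid in strain YBZ-1 (LexA–MS2 coat fusion, HIS3 reporter). Transformants were plated on SC-Leu (input) and SC-Leu-His + 0.5 mM 3-AT (selection) for four days, and repeat regions were PCR-amplified and Illumina-sequenced. The interaction score is the log2 change in variant frequency from input to selection, with pseudocount 1 where absent.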

PUM1 PUF domain R4-SRG = PUM1 PUF domain R4-SRG (Homo sapiens, UniProt Q14671 828-1176, N971S;H972R;Q975G)
Method in brief: as §1

PUM1 PUF domain R6-VFK = target: T1, PUM1 PUF domain R6-VFK (Homo sapiens, UniProt Q14671 828-1176, N1043V;Y1044F;Q1047K)
T1 sequence: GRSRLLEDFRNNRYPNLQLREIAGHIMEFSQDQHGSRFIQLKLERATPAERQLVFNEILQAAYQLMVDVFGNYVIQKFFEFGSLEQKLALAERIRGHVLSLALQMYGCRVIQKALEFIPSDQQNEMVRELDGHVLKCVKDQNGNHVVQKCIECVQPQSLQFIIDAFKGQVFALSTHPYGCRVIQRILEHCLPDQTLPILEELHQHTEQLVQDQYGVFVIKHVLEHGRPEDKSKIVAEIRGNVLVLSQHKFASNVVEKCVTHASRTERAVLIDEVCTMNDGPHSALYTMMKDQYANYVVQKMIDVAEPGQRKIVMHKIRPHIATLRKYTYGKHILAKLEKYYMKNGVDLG
Method in brief: as §1

PUM1 PUF domain R3-TRC = PUM1 PUF domain R3-TRC (Homo sapiens, UniProt Q14671 828-1176, C935T;Q939C)
Method in brief: as §1

PUM1 PUF domain R5-LHD = PUM1 PUF domain R5-LHD (Homo sapiens, UniProt Q14671 828-1176, C1007L;R1008H;Q1011D)
Method in brief: as §1

PUM1 PUF domain R6-SFK = target: T2, PUM1 PUF domain R6-SFK (Homo sapiens, UniProt Q14671 828-1176, N1043S;Y1044F;Q1047K)
T2 sequence: T1 sequence with V216S
Method in brief: as §1

PUM1 PUF domain R3-LYI = PUM1 PUF domain R3-LYI (Homo sapiens, UniProt Q14671 828-1176, C935L;R936Y;Q939I)
Method in brief: as §1

PUM1 PUF domain R4-RMQ = PUM1 PUF domain R4-RMQ (Homo sapiens, UniProt Q14671 828-1176, N971R;H972M)
Method in brief: as §1

PUM1 PUF domain R2-PFQ = PUM1 PUF domain R2-PFQ (Homo sapiens, UniProt Q14671 828-1176, N899P;Y900F)
Method in brief: as §1

PUM1 PUF domain R7-RRH = PUM1 PUF domain R7-RRH (Homo sapiens, UniProt Q14671 828-1176, S1079R;N1080R;E1083H)
Method in brief: as §1

PUM1 PUF domain R7-ISS = PUM1 PUF domain R7-ISS (Homo sapiens, UniProt Q14671 828-1176, S1079I;N1080S;E1083S)
Method in brief: as §1

PUM1 PUF domain R3-SCP = PUM1 PUF domain R3-SCP (Homo sapiens, UniProt Q14671 828-1176, C935S;R936C;Q939P)
Method in brief: as §1

PUM1 PUF domain R3-FRR = PUM1 PUF domain R3-FRR (Homo sapiens, UniProt Q14671 828-1176, C935F;Q939R)
Method in brief: as §1

PUM1 PUF domain R3-GIR = PUM1 PUF domain R3-GIR (Homo sapiens, UniProt Q14671 828-1176, C935G;R936I;Q939R)
Method in brief: as §1

PUM1 PUF domain R3-AAE = PUM1 PUF domain R3-AAE (Homo sapiens, UniProt Q14671 828-1176, C935A;R936A;Q939E)
Method in brief: as §1

## GGCUAGAACUAGUGGAUCCCCCGGCGCCCGGCGGCUCGAGCCCGGGUAAGUGUAAAUAGUCUGCAUGCCGCCGGGCGCCAUGCCUGCAGGUCGACUCUAGAAAACAUG
PUM1 PUF domain R4-EHG
  binding signal: 2.3 log2 enrichment (interaction score)
PUM1 PUF domain R4-SRG
  binding signal: 4.42 log2 enrichment (interaction score)
PUM1 PUF domain R6-VFK
  binding signal: 3.04 log2 enrichment (interaction score)
PUM1 PUF domain R3-TRC
  binding signal: 3.26 log2 enrichment (interaction score)
PUM1 PUF domain R5-LHD
  binding signal: 3.18 log2 enrichment (interaction score)
PUM1 PUF domain R6-SFK
  binding signal: 6.49 log2 enrichment (interaction score)
PUM1 PUF domain R3-LYI
  binding signal: 4.35 log2 enrichment (interaction score)
PUM1 PUF domain R4-RMQ
  binding signal: 3.34 log2 enrichment (interaction score)

## GGCUAGAACUAGUGGAUCCCCCGGCGCCCGGCGGCUCGAGCCCGGGUAAGUGUAAAAAGUCUGCAUGCCGCCGGGCGCCAUGCCUGCAGGUCGACUCUAGAAAACAUG
PUM1 PUF domain R2-PFQ
  binding signal: 4.24 log2 enrichment (interaction score)

## GGCUAGAACUAGUGGAUCCCCCGGCGCCCGGCGGCUCGAGCCCGGGUAAGUUUAAAUAGUCUGCAUGCCGCCGGGCGCCAUGCCUGCAGGUCGACUCUAGAAAACAUG
PUM1 PUF domain R7-RRH
  binding signal: 5.13 log2 enrichment (interaction score)
PUM1 PUF domain R7-ISS
  binding signal: 3.84 log2 enrichment (interaction score)

## GGCUAGAACUAGUGGAUCCCCCGGCGCCCGGCGGCUCGAGCCCGGGUAAGUGUAAGUAGUCUGCAUGCCGCCGGGCGCCAUGCCUGCAGGUCGACUCUAGAAAACAUG
PUM1 PUF domain R3-SCP
  binding signal: 3.88 log2 enrichment (interaction score)
PUM1 PUF domain R3-FRR
  binding signal: 5.43 log2 enrichment (interaction score)
PUM1 PUF domain R3-GIR
  binding signal: 3.07 log2 enrichment (interaction score)
PUM1 PUF domain R3-AAE
  binding signal: 3.07 log2 enrichment (interaction score)
PUM1 PUF domain R3-TRC
  binding signal: 2.14 log2 enrichment (interaction score)

## GGCUAGAACUAGUGGAUCCCCCGGCGCCCGGCGGCUCGAGCCCGGGUAAGUGUGAAUAGUCUGCAUGCCGCCGGGCGCCAUGCCUGCAGGUCGACUCUAGAAAACAUG
PUM1 PUF domain R5-LHD
  binding signal: 2.82 log2 enrichment (interaction score)
